The source of these data is PMC11006913.

What all share (assay): PBM; 200 nM protein, PBS
Common to all, as to details: dsDNA, one strand shown

The target of assay [1] is HOXA7 (Homo sapiens, UniProt P31268 116-202).
Assay [2] has as its target HOXC10 (Homo sapiens, UniProt Q9NYD6 254-340).
For assay [3], the target named is HOXA2 (Homo sapiens, UniProt O43364 129-215, R185T).
Assay [4] has as its target HOXA2 (Homo sapiens, UniProt O43364 129-215, R185K).
Assay [5] addresses HOXC10 (Homo sapiens, UniProt Q9NYD6 254-340, K271E).
Assay [6] addresses HOXA2 (Homo sapiens, UniProt O43364 129-215, Y150S).
The target in assay [7] is HOXA7 (Homo sapiens, UniProt P31268 116-202, W177C).
In assay [8] the target is HOXA2 (Homo sapiens, UniProt O43364 129-215).
The target in assay [9] is HOXC9 (Homo sapiens, UniProt P31274 178-260, K195R).
Assay [10] has as its target HOXC9 (Homo sapiens, UniProt P31274 178-260).
Assay [11] deals with HOXC9 (Homo sapiens, UniProt P31274 178-260, R193K).
In assay [12] the target is HOXC9 (Homo sapiens, UniProt P31274 178-260, R222W).
Assay [13] deals with T1, VENTX (Homo sapiens, UniProt O95231 78-163).
T1 sequence: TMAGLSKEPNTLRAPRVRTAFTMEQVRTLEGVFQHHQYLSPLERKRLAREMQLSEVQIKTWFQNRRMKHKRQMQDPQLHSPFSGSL

Assay [14] concerns the target NKX3-2 (Homo sapiens, UniProt P78367 192-278, P234S).
For assay [15], the target named is NKX3-2 (Homo sapiens, UniProt P78367 192-278).
Assay [16] deals with T2, VENTX (Homo sapiens, UniProt O95231 78-163, Y115F).
T2 sequence: T1 sequence with Y38F

In assay [17] the target is T3, SIX6 (Homo sapiens, UniProt O95475 114-200, L143V).
T3 sequence: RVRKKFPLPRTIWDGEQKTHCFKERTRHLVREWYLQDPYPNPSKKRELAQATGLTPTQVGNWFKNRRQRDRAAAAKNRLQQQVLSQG

Assay [18] has as its target PROP1 (Homo sapiens, UniProt O75360 56-141).
In assay [19] the target is PROP1 (Homo sapiens, UniProt O75360 56-141, R99H).
Assay [20] has as its target PROP1 (Homo sapiens, UniProt O75360 56-141, F88S).

Where a chain is given by its changes, count along the chain named.

Sequence of HOXC9 (Homo sapiens, UniProt P31274 178-260, R222W) (P31274 178-260 R222W): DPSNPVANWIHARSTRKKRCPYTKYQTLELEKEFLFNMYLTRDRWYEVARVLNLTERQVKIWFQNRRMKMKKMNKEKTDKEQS
Sequence of HOXC9 (Homo sapiens, UniProt P31274 178-260) (P31274 178-260): as the sequence (P31274 178-260 R222W) above, with W45R counted along it
Sequence of HOXC9 (Homo sapiens, UniProt P31274 178-260, R193K) (P31274 178-260 R193K): as the sequence (P31274 178-260 R222W) above, with R16K, W45R counted along it
Sequence of HOXC9 (Homo sapiens, UniProt P31274 178-260, K195R) (P31274 178-260 K195R): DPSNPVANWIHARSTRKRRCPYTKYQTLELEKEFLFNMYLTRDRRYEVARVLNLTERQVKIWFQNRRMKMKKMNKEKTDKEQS
Sequence of HOXA7 (Homo sapiens, UniProt P31268 116-202) (P31268 116-202): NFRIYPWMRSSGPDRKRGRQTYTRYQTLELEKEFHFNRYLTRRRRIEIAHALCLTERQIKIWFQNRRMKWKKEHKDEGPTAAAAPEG
Sequence of HOXA7 (Homo sapiens, UniProt P31268 116-202, W177C) (P31268 116-202 W177C): as the sequence (P31268 116-202) above, with W62C counted along it
Sequence of HOXA2 (Homo sapiens, UniProt O43364 129-215, R185T) (O43364 129-215 R185T): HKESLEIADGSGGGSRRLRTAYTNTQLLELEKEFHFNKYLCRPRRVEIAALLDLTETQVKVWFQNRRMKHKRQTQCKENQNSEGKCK
Sequence of HOXA2 (Homo sapiens, UniProt O43364 129-215) (O43364 129-215): as the sequence (O43364 129-215 R185T) above, with T57R counted along it
Sequence of NKX3-2 (Homo sapiens, UniProt P78367 192-278, P234S) (P78367 192-278 P234S): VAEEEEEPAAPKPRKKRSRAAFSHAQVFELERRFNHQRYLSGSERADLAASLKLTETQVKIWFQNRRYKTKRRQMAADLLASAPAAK
Sequence of HOXA2 (Homo sapiens, UniProt O43364 129-215, R185K) (O43364 129-215 R185K): as the sequence (O43364 129-215 R185T) above, with T57K counted along it
Sequence of PROP1 (Homo sapiens, UniProt O75360 56-141, R99H) (O75360 56-141 R99H): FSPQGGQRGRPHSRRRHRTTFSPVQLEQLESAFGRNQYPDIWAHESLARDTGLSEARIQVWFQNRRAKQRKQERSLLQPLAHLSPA
Sequence of PROP1 (Homo sapiens, UniProt O75360 56-141) (O75360 56-141): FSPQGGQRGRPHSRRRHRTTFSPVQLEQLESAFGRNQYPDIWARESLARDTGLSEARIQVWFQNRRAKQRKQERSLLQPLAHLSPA
Sequence of HOXC10 (Homo sapiens, UniProt Q9NYD6 254-340, K271E) (Q9NYD6 254-340 K271E): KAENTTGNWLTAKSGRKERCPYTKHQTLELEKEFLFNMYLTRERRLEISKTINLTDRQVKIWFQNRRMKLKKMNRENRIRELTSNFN
Sequence of HOXC10 (Homo sapiens, UniProt Q9NYD6 254-340) (Q9NYD6 254-340): as the sequence (Q9NYD6 254-340 K271E) above, with E18K counted along it
Sequence of PROP1 (Homo sapiens, UniProt O75360 56-141, F88S) (O75360 56-141 F88S): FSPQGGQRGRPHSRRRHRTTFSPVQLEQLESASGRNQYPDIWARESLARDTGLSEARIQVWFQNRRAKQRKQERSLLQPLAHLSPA
Sequence of HOXA2 (Homo sapiens, UniProt O43364 129-215, Y150S) (O43364 129-215 Y150S): as the sequence (O43364 129-215 R185T) above, with Y22S, T57R counted along it
Sequence of NKX3-2 (Homo sapiens, UniProt P78367 192-278) (P78367 192-278): as the sequence (P78367 192-278 P234S) above, with S43P counted along it

Take CACCGGTC: the binding signal in assay [1] was 8.56 upbm affinity estimate (log intensity, higher = more binding, comparable within an allelic series); in [2] it was 10 upbm affinity estimate (log intensity, higher = more binding, comparable within an allelic series); in assay [3], 7.38 upbm affinity estimate (log intensity, higher = more binding, comparable within an allelic series); in assay [4], 10.4 upbm affinity estimate (log intensity, higher = more binding, comparable within an allelic series); in assay [5], 9.92 upbm affinity estimate (log intensity, higher = more binding, comparable within an allelic series); in [6], 10.3 upbm affinity estimate (log intensity, higher = more binding, comparable within an allelic series). Further, the binding signal in [7] was 8.34 upbm affinity estimate (log intensity, higher = more binding, comparable within an allelic series); in assay [8], 7.28 upbm affinity estimate (log intensity, higher = more binding, comparable within an allelic series).

AGGACGTG: the binding signal in assay [9] is 9.73 upbm affinity estimate (log intensity, higher = more binding, comparable within an allelic series); in [10], 9.75 upbm affinity estimate (log intensity, higher = more binding, comparable within an allelic series); in assay [11], 9.75 upbm affinity estimate (log intensity, higher = more binding, comparable within an allelic series); in assay [12] it was 9.71 upbm affinity estimate (log intensity, higher = more binding, comparable within an allelic series).

On to AACCAAAT, for which the binding signal was 10 upbm affinity estimate (log intensity, higher = more binding, comparable within an allelic series) in assay [13]; 9.12 upbm affinity estimate (log intensity, higher = more binding, comparable within an allelic series) in assay [3]; 9.13 upbm affinity estimate (log intensity, higher = more binding, comparable within an allelic series) in assay [8].

CCGGTACC: the binding signal was 9.7 upbm affinity estimate (log intensity, higher = more binding, comparable within an allelic series) in [9]; 9.7 upbm affinity estimate (log intensity, higher = more binding, comparable within an allelic series) in [10]; 9.72 upbm affinity estimate (log intensity, higher = more binding, comparable within an allelic series) in [11]; 9.71 upbm affinity estimate (log intensity, higher = more binding, comparable within an allelic series) in [12]; 10.5 upbm affinity estimate (log intensity, higher = more binding, comparable within an allelic series) in [14]; 10.6 upbm affinity estimate (log intensity, higher = more binding, comparable within an allelic series) in assay [15].

In the case of ACCGATCT, in assay [13], the binding signal is 9.79 upbm affinity estimate (log intensity, higher = more binding, comparable within an allelic series).

For the sequence AATGGGGA, the binding signal in assay [13] was 10.3 upbm affinity estimate (log intensity, higher = more binding, comparable within an allelic series).

Turning to CGGTCCAG, the binding signal in assay [9] was 9.64 upbm affinity estimate (log intensity, higher = more binding, comparable within an allelic series); in [10], 9.66 upbm affinity estimate (log intensity, higher = more binding, comparable within an allelic series); in assay [11], 9.64 upbm affinity estimate (log intensity, higher = more binding, comparable within an allelic series); in assay [12], 9.63 upbm affinity estimate (log intensity, higher = more binding, comparable within an allelic series).

Regarding CCAGCCCG, the binding signal in assay [9] was 9.66 upbm affinity estimate (log intensity, higher = more binding, comparable within an allelic series); in assay [10] it was 9.72 upbm affinity estimate (log intensity, higher = more binding, comparable within an allelic series); in assay [11] it was 9.7 upbm affinity estimate (log intensity, higher = more binding, comparable within an allelic series); in assay [12], 9.67 upbm affinity estimate (log intensity, higher = more binding, comparable within an allelic series).

ATTTAGTC: the binding signal in assay [13] was 10.2 upbm affinity estimate (log intensity, higher = more binding, comparable within an allelic series).

As for ATTTAGAC, the binding signal in assay [1] is 9.49 upbm affinity estimate (log intensity, higher = more binding, comparable within an allelic series).

For the sequence AATTGGAC, the binding signal in [13] was 10.1 upbm affinity estimate (log intensity, higher = more binding, comparable within an allelic series); in assay [16], 9.62 upbm affinity estimate (log intensity, higher = more binding, comparable within an allelic series).

GGTGATAA: the binding signal in assay [13] was 10.3 upbm affinity estimate (log intensity, higher = more binding, comparable within an allelic series).

Consider CGTGATCA, for which the binding signal was 9.86 upbm affinity estimate (log intensity, higher = more binding, comparable within an allelic series) in assay [13] and 9.57 upbm affinity estimate (log intensity, higher = more binding, comparable within an allelic series) in assay [16].

For GGATATAA, in [17], the binding signal was 10.5 upbm affinity estimate (log intensity, higher = more binding, comparable within an allelic series).

With AGGCTCCC, the binding signal in [9] was 9.39 upbm affinity estimate (log intensity, higher = more binding, comparable within an allelic series); in assay [10] it was 9.56 upbm affinity estimate (log intensity, higher = more binding, comparable within an allelic series); in assay [11] it was 9.51 upbm affinity estimate (log intensity, higher = more binding, comparable within an allelic series); in [12] it was 9.47 upbm affinity estimate (log intensity, higher = more binding, comparable within an allelic series).

As to CGATAACC, the binding signal in [13] is 9.81 upbm affinity estimate (log intensity, higher = more binding, comparable within an allelic series).

For the sequence ACGCCATA, the binding signal is 11 upbm affinity estimate (log intensity, higher = more binding, comparable within an allelic series) in [9]; 10.9 upbm affinity estimate (log intensity, higher = more binding, comparable within an allelic series) in assay [10]; 11 upbm affinity estimate (log intensity, higher = more binding, comparable within an allelic series) in assay [11]; 10.2 upbm affinity estimate (log intensity, higher = more binding, comparable within an allelic series) in assay [12].

GTATTTAA: the binding signal in [1] was 10.1 upbm affinity estimate (log intensity, higher = more binding, comparable within an allelic series); in assay [18] it was 9.2 upbm affinity estimate (log intensity, higher = more binding, comparable within an allelic series); in [19] it was 8.79 upbm affinity estimate (log intensity, higher = more binding, comparable within an allelic series); in assay [20] it was 7.52 upbm affinity estimate (log intensity, higher = more binding, comparable within an allelic series); in assay [7], 8.94 upbm affinity estimate (log intensity, higher = more binding, comparable within an allelic series).
